Results filed as inconclusive are left out. Entries that show only a call come without a potency. Values without a mark were called inactive. The source made the active and inactive calls. Unless noted, calls follow the shape of the dose curve; as a rule, active = well fitted curve in the direction sought with a large enough effect; inconclusive = small, poorly fitted or top-dose-only effect, or another doubt; inactive = no such curve, though single readings can be large; an effect the other way counts as inactive or inconclusive.
Assays:
[1] = biological target: Calcium and integrin-binding protein 1 (Homo sapiens) (UniProt Q99828); assay: Primary qHTS for Identification of Calcium Integrin Binding Protein 1 (CIB1) Competitor (AID 1508620);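 also: GST tagged CIB1 binding a fluorescein labelled alphaIIb integrin peptide tracer; top concentration of the series differs between compounds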
Calcium and integrin-binding protein 1 (Homo sapiens), sequence (Q99828 whole entry, looked up): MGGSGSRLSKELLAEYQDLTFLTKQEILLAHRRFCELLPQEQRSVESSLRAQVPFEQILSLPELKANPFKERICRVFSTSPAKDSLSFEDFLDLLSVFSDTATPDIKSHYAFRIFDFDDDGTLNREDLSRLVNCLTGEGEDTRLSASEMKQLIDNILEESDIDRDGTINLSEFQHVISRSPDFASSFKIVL
Outline: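 Fluorescence polarization competition: CIB1-GST (1 uM final) preincubated with compound 15 min at room temperature, then FITC-labeled alphaIIb peptide (100 nM final) added for another 15 min. Polarization read at Ex 480/Em 540.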

[2] = biological target: Cytochrome P450 2C9 (Homo sapiens) (UniProt P11712); assay: Cytochrome P450 family 2 subfamily C member 9 (CYP2C9) small molecule antagonists: luciferase biochemical (cell-free) qHTS assay (AID 1645842; active = well fitted curve in the direction sought with a large enough effect in the repeat runs; an effect the other way counts as inactive or inconclusive; also: nearly all actives have a fitted effect of over 55% in size; also: potency is read from the fitted curve at half-maximal effect)
Cytochrome P450 2C9 (Homo sapiens), sequence (P11712 whole entry, looked up): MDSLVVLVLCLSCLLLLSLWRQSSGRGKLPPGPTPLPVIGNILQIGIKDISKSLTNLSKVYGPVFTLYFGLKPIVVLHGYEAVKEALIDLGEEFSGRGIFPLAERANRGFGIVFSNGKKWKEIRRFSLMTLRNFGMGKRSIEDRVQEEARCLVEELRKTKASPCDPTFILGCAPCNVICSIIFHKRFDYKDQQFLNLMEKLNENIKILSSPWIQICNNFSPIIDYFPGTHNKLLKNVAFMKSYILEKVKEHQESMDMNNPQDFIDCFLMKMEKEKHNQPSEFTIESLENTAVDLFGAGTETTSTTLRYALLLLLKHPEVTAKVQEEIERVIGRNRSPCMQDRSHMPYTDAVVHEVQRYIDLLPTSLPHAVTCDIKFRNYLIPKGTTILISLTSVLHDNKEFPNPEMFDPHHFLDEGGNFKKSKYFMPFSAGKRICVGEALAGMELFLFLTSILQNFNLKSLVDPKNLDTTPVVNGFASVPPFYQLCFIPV
Outline: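 P450-Glo CYP2C9 system: proluciferin substrate with enzyme in mix containing 0.4% BSA, 10 min at room temperature, then NADPH regeneration solution added and incubated 1 h at 37C. Detection reagent stopped reaction; luminescence read after 20 min as RLU.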

[3] = Primary qHTS for inhibitors of nuclear receptor binding SET domain protein 2 (NSD2) in an isogenic RCH-ACV NSD2 p.E1099K mutant (9B) (AID 1645876); also: nearly all actives have a fitted effect of over 70% in size; also: potency is read from the fitted curve at half-maximal effect
[4] = Primary qHTS for inhibitors of nuclear receptor binding SET domain protein 2 (NSD2) in an RCH-ACV wild type WT cells (2C) (AID 1645877); also: nearly all actives have a fitted effect of over 70% in size; also: potency is read from the fitted curve at half-maximal effect
[5] = biological target: N-terminal Xaa-Pro-Lys N-methyltransferase 1 (Homo sapiens) (UniProt Q9BV86); assay: Confirmatory qHTS for Inhibitors of N-terminal methyltransferase 1 (NTMT1): MTaseGlo Assay (AID 1645874); also: nearly all actives have a fitted effect of over 65% in size; also: potency is read from the fitted curve at half-maximal effect
N-terminal Xaa-Pro-Lys N-methyltransferase 1 (Homo sapiens), sequence (Q9BV86 whole entry, looked up): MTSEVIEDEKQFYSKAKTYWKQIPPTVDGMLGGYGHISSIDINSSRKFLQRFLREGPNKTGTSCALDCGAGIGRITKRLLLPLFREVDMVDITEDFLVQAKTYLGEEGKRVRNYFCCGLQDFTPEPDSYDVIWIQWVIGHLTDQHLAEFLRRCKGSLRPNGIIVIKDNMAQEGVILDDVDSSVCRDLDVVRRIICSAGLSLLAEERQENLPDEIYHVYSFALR
Outline: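 Inhibition was derived from luminescence after SAH-to-ATP conversion, scaled between no-enzyme and DMSO wells, then fitted by 4-parameter Hill. Conditions: 125 nM NTMT1, 100 uM SAM, 1 uM SPKRIA, 30 min RT.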

SMILES	Potency [1]	Potency [2]	Potency [3]	Potency [4]	Potency [5]	activity change, negative = viability loss [3]
CCOc1nc2c(N)ncnc2n1CC	inactive	inactive	inactive	inactive		
COc1cccc(C(=O)NCCNc2nc3cc(C)cc(C)c3cc2C#N)c1	inactive	1.69 µM (active)		inactive	inactive	
CCCC(=O)Nc1cccc(NC(=O)c2ccccc2Br)c1	inactive	inactive	inactive	inactive		
O=C(NCC(=O)N1CCCC1)Nc1ccc2ccccc2c1	inactive	inactive	inactive	inactive		
COC(=O)Cn1nc(-c2cccc(OC)c2)c2ccccc21	inactive	13.5 µM (active)	inactive	inactive		
Cc1cc(C(=O)N2Cc3cnn(C)c3Nc3ccccc32)ccc1CNC(=O)N1CCN(Cc2cc(O)cc(O)c2)CC1	inactive	2.39 µM (active)	inactive			
O=C(c1c2ccccc2cc2ccccc12)N1CCC(N2CCC[C@@H](C(=O)N3CCOCC3)C2)CC1	inactive	inactive	inactive	inactive		
Cc1ccc(C)c(NC(=O)CNS(=O)(=O)c2ccc3[nH]c(=O)oc3c2)c1	inactive	inactive	inactive	inactive		
NC(=O)c1ccc(F)c2c1C[C@@H](N(C1CCC1)C1CCC1)CO2	inactive	inactive	inactive	inactive		
CCCCNc1nc(N)c2[nH]c(=O)n(Cc3ccc(OCCN(C)C)nc3)c2n1	inactive	inactive	inactive	inactive		
CCOC(=O)C1=C(N)Oc2ccc(Cl)cc2C1C(C#N)C(=O)OCC (stereo not given)	inactive	10.7 µM (active)	inactive	inactive		
Cc1nnc(-c2sc(NC(=O)[C@H](C(C)C)n3c(=O)[nH]c4ccccc4c3=O)nc2C)o1	inactive	9.52 µM (active)	inactive	inactive		
Cc1nc2cc(-c3cc(F)cc(C#N)c3)ccc2s1	inactive	10.7 µM (active)	inactive			
N#Cc1cc(-c2n[nH]c(-c3ccncc3)n2)ccn1	inactive	1.51 µM (active)	inactive	inactive		
Cc1c(C)c(NCC(=O)N(C)C2CCN(Cc3ccc(C(N)=O)cc3)CC2)c(C)c(C)c1N	inactive	7.56 µM (active)	inactive	inactive		
CCCCS(=O)(=O)NC(Cc1ccc(OCCCCC2CCNCC2)cc1)C(=O)O (stereo not given)	inactive	inactive	inactive	inactive		
NC1=NC2(c3cc(NC(=O)c4ccc(F)cn4)ccc3F)COCC2CS1 (stereo not given)	inactive	9.52 µM (active)	inactive	inactive		
Cn1cc(CCn2cnc(-c3cnn(C)c3)c2-c2ccc(C#N)cc2)cn1	inactive	inactive	inactive	inactive		
Cc1nc2ccccc2c(-c2ccc3c4c(ccnc24)CCO3)c1[C@H](OC(C)(C)C)C(=O)O	inactive	inactive	inactive	inactive		
COc1ccc(-n2c(=O)[nH]c3cc(C(=O)NCc4ccc(Cl)cc4)sc3c2=O)nc1OC	inactive	9.52 µM (active)	inactive	inactive		
CC(=O)N[C@H](Cc1c[nH]c2ccccc12)C(=O)OCc1cc(C(F)(F)F)cc(C(F)(F)F)c1	inactive	1.9 µM (active)	inactive			

SMILES	Potency [1]	Potency [2]	Potency [3]	Potency [4]	Potency [5]	activity change, negative = viability loss [3]
Fc1ccccc1-c1nc2ccn(Cc3ccc(-c4ccc(C(F)(F)F)cc4C(F)(F)F)nn3)cc-2n1	inactive	23.9 µM (active)	inactive	inactive		
COc1ccnc(CCc2nc3ncccc3[nH]2)c1	inactive	inactive	inactive	inactive		
CN(C)C(=O)C(O)C(Cc1ccccc1)NC(=O)c1cc2cc(Cl)ccc2[nH]1 (stereo not given)	inactive	10.7 µM (active)	inactive	inactive		
CC[C@@H](Nc1c(Nc2cccc(C(=O)N(C)C)c2O)c(=O)c1=O)c1ccc(C)o1	inactive	2.39 µM (active)	inactive			
COc1ccc(CCc2nc3cc(-c4c(C)noc4C)ccc3n2C[C@H](C)N2CCOCC2)cc1Cl	inactive	15.1 µM (active)	3.65 µM (active)	2.58 µM (active)		
CC1(C)CC=C(C#Cc2ccccc2)c2cc(/C=C/c3ccc(C(=O)O)cc3)ccc21	inactive	19 µM (active)	inactive			
NC(=O)[C@@H]1CC[C@H](c2ccc(OCc3ccccc3F)cc2)N1	inactive	inactive	inactive	inactive		
COc1cc(OC)cc(-c2ccc3c(-c4ccc(F)cc4)[nH]nc3n2)c1	inactive	7.56 µM (active)	inactive	inactive		
COc1cn(-c2ccc(-n3cccn3)cc2F)nc(-c2ccnn2-c2ccccc2)c1=O	inactive	15.1 µM (active)	inactive	inactive		
Nc1ncnc2c1ncn2[C@H]1O[C@@H](C(=O)N2CCN(CC(=O)Nc3cccc4c3CNC4=O)CC2)[C@H](O)[C@@H]1O	inactive	inactive	inactive	inactive		
Cc1cc(C)c2nc(-c3ccccn3)cc(C(=O)Nc3ccc(S(=O)(=O)Nc4onc(C)c4C)cc3)c2c1	inactive	26.8 µM (active)				
CC[C@H](NC(=O)c1c(O)c(-c2ccccc2)nc2ccccc12)c1ccccc1	inactive	16.9 µM (active)	inactive			
Cc1onc(-c2ccccc2Cl)c1C(=O)N(C)c1ccc(Cl)cc1	inactive	13.5 µM (active)	inactive	inactive		
COc1ccccc1Oc1c(NS(=O)(=O)c2ccc(C)cn2)nc(-c2ccncc2)nc1OC	inactive	26.8 µM (active)	inactive	inactive		
COc1ccccc1CN[C@H]1CCCN[C@H]1c1ccccc1	inactive	inactive	inactive			
O=C(NCCN1CCCC1)c1cc(-c2ccc(CN3CCOCC3)cc2)nc2ccc(F)cc12	inactive		inactive	inactive	inactive	
O=C(O)c1ccnc2cc(-c3nc4ccccc4n3CCN3CCCCC3)sc12	inactive		inactive	inactive	inactive	
COc1c2c(c(C)c3c1C(=O)OC3)OC1(C)CC(O)C34OC(O)(CCC3(C)C1C2)OC4(C)C (stereo not given)	inactive		inactive			
CC/C=C/C=C/C1(C)OC(CC(CO)OC)=CC1=O (stereo not given)	inactive		inactive			
CN1CCN(C2=Nc3ccccc3Nc3ccc(O)cc32)CC1	inactive	inactive	inactive	inactive		
O=C(N[C@@H]1CC[C@@H](c2cccc(F)c2F)CN(CC(F)(F)F)C1=O)N1CCC(n2c(=O)[nH]c3ncccc32)CC1	inactive	12 µM (active)		16.3 µM (active)		

SMILES	Potency [1]	Potency [2]	Potency [3]	Potency [4]	Potency [5]	activity change, negative = viability loss [3]
C/C=C/C=C/C(O)=C1/C(=O)[C@]2(C)C3/C(=C(O)/C=C/C=C/C)C(=O)C4(C)C1[C@]1(C)O[C@@]4(O)[C@@]3(C)O[C@@]12O	inactive		inactive			
CC(C)=CCC[C@](C)(O[C@@H]1O[C@H](CO[C@@H]2O[C@@H](CO)[C@H](O)[C@H]2O)[C@@H](O)[C@H](O)[C@H]1O)[C@H]1CC[C@]2(C)[C@@H]1[C@H](O)C[C@@H]1[C@@]3(C)CC[C@H](O[C@@H]4O[C@H](CO)[C@@H](O)[C@H](O)[C@H]4O[C@@H]4O[C@H](CO)[C@@H](O)[C@H](O)[C@H]4O)C(C)(C)[C@@H]3CC[C@]12C	inactive		inactive			
COc1cc(/C=C/C(=O)OC[C@H]2O[C@@H](OC3OC=C(C(=O)O)C4C(O)CC(C)(O)C34)[C@H](O)[C@@H](O)[C@@H]2O)cc(OC)c1O (stereo not given in full)	inactive		inactive			
C=C1CCC2[C@@](C)(C(=O)O)CCC[C@@]2(C)[C@@H]1CCc1ccoc1 (stereo not given in full)	inactive		inactive			
CC(C)(O)C1OC1C1=CC(=O)C2(C)OC2C1O (stereo not given)	inactive		inactive			
C=C1CC[C@@]2(OC1)O[C@H]1CC3C4CC=C5C[C@@H](O[C@@H]6O[C@@H](C)[C@H](O)[C@@H](O)[C@H]6O)C[C@@H](O[C@@H]6O[C@H](C)[C@H](O)[C@H](O)[C@H]6O[C@@H]6O[C@@H](C)[C@H](O)[C@@H](O)[C@H]6O)[C@]5(C)C4CC[C@]3(C)[C@H]1[C@@H]2C (stereo not given in full)	inactive					-22.3% [at 9.23 µM]
O=C(O)c1cc(C(F)(F)F)ccc1N1CC[C@H](OCc2ccccn2)C1	inactive	19 µM (active)	inactive	inactive		
COc1cccc(CNc2ccc(S(=O)(=O)Nc3nc4ccccc4s3)cc2)c1O	inactive	6.74 µM (active)	inactive	inactive		
COc1c(C)c(OCC=C(C)C)cc2c1COC2=O	inactive		inactive			
CC(C)c1ccc2c(c1)C(O)CC1C(C)(C(=O)O)CCCC21C (stereo not given)	inactive		inactive			
O=C(Nc1cc(-c2ccccc2)nn1-c1ccccc1F)c1ccc([N+](=O)[O-])cc1	inactive	6.74 µM (active)		inactive		
O=C(CC1CC(c2ccc(F)cc2F)=NO1)N1CCOCC1 (stereo not given)	inactive	inactive	inactive	inactive		
C/C=C1\[C@H](O[C@@H]2O[C@H](CO)[C@@H](O)[C@H](O)[C@H]2O)OC=C(C(=O)OCCc2ccc(O)cc2)[C@H]1CC(=O)OCCc1ccc(O)cc1	inactive		inactive			
COc1ccc(O[C@@H]2O[C@H](CO)[C@@H](O)[C@H](O)[C@H]2O)cc1OC	inactive		inactive			
C=Cc1cc2oc(-c3ccc(O)c(F)c3)nc2cc1O	inactive				31.6 µM (active)	
CCC(C)C1NC(=O)C2C(C)CCN2C(=O)C(CC(O)CO)OC(=O)CCNC(=O)C(C)N(C)C(=O)C(C(C)C)N(C)C1=O (stereo not given)	inactive		inactive			
COC(=O)C(CC1CCCC1)c1ccc(S(C)(=O)=O)cc1 (stereo not given)	inactive	4.77 µM (active)	inactive	inactive		
CS(=O)(=O)c1ccccc1N1CCN(c2nc3c(c(=O)[nH]2)CSCC3)CC1	inactive	8.49 µM (active)	inactive	inactive		
C/C(=C\CC[C@H](CO)[C@@H]1CC[C@]2(C)C3=C(CC[C@@]12C)[C@@]1(C)CCC(=O)C(C)(C)C1CC3)C(=O)O (stereo not given in full)	inactive		inactive			
C=C1C(O)CCC2(C)CC3(OC)OC(=O)C(C)=C3CC12 (stereo not given)	inactive		inactive			

Reference: PubChem BioAssay (NCATS)
